Data reported in PubChem BioAssay AID1159580 (chemical genetic matrix, 2015).
Out of some 5,500 compounds screened, about 2,000 (36%) were called active. Roughly 18% stayed inconclusive and do not appear here. Cut-off read from the data, not from the text of the source: active = normalized growth mostly below about 0.91 (no sharp cut-off); inconclusive = no clear call, values can overlap the other calls; inactive = mostly above about 0.92. The list shows a part of the results.

Experiment: chemical genetic growth profiling, strain panel (AID 1159580);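 note: tested at 20 µM; growth read once vehicle control cultures reached saturation at 30 °C; 1 = growth at the plate median or of vehicle wells; lower values mean less growth of the strain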
Settings: S. cerevisiae deletion strains, growth OD
[1] = locus YDL101C, strain DUN1, active compounds read low
[2] = locus YHR030C, strain SLT2, active compounds read low

Measured: normalized growth

O=C(Oc1ccc(F)cc1)c1cccs1
inactive: locus YAL013W, strain DEP1, active compounds read low 1.01 | locus YBR229C, strain ROT2, active compounds read low 1.01 | [1] 1.03 | locus YDR150W, strain NUM1, active compounds read low 0.941 | locus YEL061C, strain CIN8, active compounds read low 1 | locus YGR078C, strain PAC10, active compounds read low 1.01 | [2] 0.987 | locus YHR087W, strain rtc3, active compounds read low 0.992 | locus YJR043C, strain POL32, active compounds read low 1.03 | locus YJR075W, strain HOC1, active compounds read low 0.986 | locus YLR039C, strain RIC1, active compounds read low 1.05 | locus YLR058C, strain SHM2 (second series), active compounds read low 0.995 | locus YLR085C, strain ARP6, active compounds read low 0.992 | locus YLR262C, strain YPT6, active compounds read low 0.967 | locus YML094W, strain GIM5, active compounds read low 0.989 | locus YMR219W, strain ESC1, active compounds read low 0.993 | locus YMR263W, strain SAP30, active compounds read low 0.966 | locus YNL153C, strain GIM3, active compounds read low 1.02 | locus YNL298W, strain CLA4 (second series), active compounds read low 1.03 | locus YNL322C, strain KRE1, active compounds read low 1 | locus YNR030W, strain Alg12, active compounds read low 1.02 | locus YPL055C, strain LGE1, active compounds read low 0.91 | locus YPL241C, strain CIN2, active compounds read low 1 | locus YPR135W, strain CTF4, active compounds read low 1.01

O=C(Oc1ccc(C2SCCS2)cc1)c1cccs1
inactive: locus YAR019C, strain CDC15, active compounds read low 1 | locus YBL105C, strain PKC1, active compounds read low 1.01 | locus YBR135W, strain CKS1, active compounds read low 0.997 | locus YBR136W, strain MEC1, active compounds read low 1.01 | locus YBR160W, strain CDC28, active compounds read low 1 | locus YDL017W, strain CDC7, active compounds read low 0.999 | locus YDL028C, strain MPS1, active compounds read low 0.993 | [1] 1.01 | locus YDL108W, strain KIN28, active compounds read low 0.996 | locus YDL132W, strain cdc53, active compounds read low 0.995 | locus YDL214C, strain PRR2, active compounds read low 0.775 | locus YDR052C, strain DBF4, active compounds read low 1.01 | locus YDR054C, strain cdc34, active compounds read low 1 | locus YDR226W, strain ADK1, active compounds read low 1 | locus YDR477W, strain SNF1, active compounds read low 0.818 | locus YER123W, strain YCK3, active compounds read low 0.812 | locus YER133W, strain GLC7, active compounds read low 0.834 | locus YFL009W, strain cdc4, active compounds read low 1 | locus YFL029C, strain CAK1, active compounds read low 1.02 | locus YFR003C, strain YPI1, active compounds read low 1.01 | locus YFR028C, strain CDC14, active compounds read low 0.988 | locus YGR040W, strain KSS1, active compounds read low 0.869 | locus YGR052W, strain FMP48, active compounds read low 0.821 | locus YGR092W, strain DBF2, active compounds read low 0.768 | locus YHR079C, strain IRE1, active compounds read low 0.678 | locus YHR082C, strain KSP1, active compounds read low 0.716 | locus YHR205W, strain SCH9, active compounds read low 0.936 | locus YIL147C, strain SLN1, active compounds read low 1 | locus YJL095W, strain BCK1, active compounds read low 0.572 | locus YJL128C, strain PBS2, active compounds read low 0.951 | locus YJL157C, strain FAR1, active compounds read low 0.716 | locus YJR016C, strain ILV3, active compounds read low 1 | locus YJR066W, strain TOR1 (second series), active compounds read low 0.884 | locus YJR066W, strain TOR1, active compounds read low 0.684 | locus YKL048C, strain ELM1, active compounds read low 0.937 | locus YKL101W, strain HSL1, active compounds read low 0.852 | locus YKL193C, strain SDS22, active compounds read low 0.997 | locus YKL203C, strain TOR2, active compounds read low 0.876 | locus YLR113W, strain HOG1, active compounds read low 0.884 | locus YLR133W, strain CKI1, active compounds read low 0.896 | locus YLR403W, strain SFP1, active compounds read low 0.763 | locus YML070W, strain DAK1, active compounds read low 0.726 | locus YMR001C, strain CDC5, active compounds read low 1.01 | locus YMR205C, strain PFK2 (second series), active compounds read low 0.805 | locus YMR277W, strain FCP1, active compounds read low 1 | locus YNL006W, strain LST8, active compounds read low 1 | locus YNL020C, strain ARK1, active compounds read low 0.829 | locus YNL161W, strain CBK1, active compounds read low 1 | locus YNL183C, strain NPR1, active compounds read low 0.81 | locus YNL207W, strain RIO2, active compounds read low 1 | locus YNL222W, strain SSU72, active compounds read low 0.999 | locus YNL307C, strain MCK1 (second series), active compounds read low 0.784 | locus YOL078W, strain AVO1, active compounds read low 0.997 | locus YOL136C, strain PFK27, active compounds read low 0.701 | locus YOR061W, strain CKA2, active compounds read low 0.737 | locus YOR119C, strain RIO1, active compounds read low 0.785 | locus YOR329C, strain SCD5, active compounds read low 1.01 | locus YPL031C, strain PHO85, active compounds read low 0.697 | locus YPL153C, strain RAD53, active compounds read low 0.777 | locus YPL204W, strain HRR25, active compounds read low 0.852 | locus YPL209C, strain IPL1, active compounds read low 1.01 | locus YPR025C, strain CCL1, active compounds read low 0.997 | locus YPR106W, strain ISR1, active compounds read low 1.01 | locus YPR111W, strain DBF20, active compounds read low 1 | strain NNK1, active compounds read low 1.03 | strain TSCII, active compounds read low 1.02
active: locus YFR019W, strain FAB1, active compounds read low 0.689 | [2] 0.667 | locus YKL067W, strain YNK1, active compounds read low 0.684 | locus YOR231W, strain MKK1, active compounds read low 0.549 | locus YPL256C, strain CLN2, active compounds read low 0.776
